Laboratory results: PubChem BioAssay (NCATS)
Results filed as inconclusive are left out. The source made the active and inactive calls. Unless noted, calls follow the shape of the dose curve; as a rule, active = well fitted curve in the direction sought with a large enough effect; inconclusive = small, poorly fitted or top-dose-only effect, or another doubt; inactive = no such curve, though single readings can be large; an effect the other way counts as inactive or inconclusive.

What was measured:
[1] = molecular target: Mitogen-activated protein kinase 10 (Mus musculus) (UniProt Q61831); test: JNK3 AlphaScreen Assay (AID 530; active = well fitted curve in either direction with a large enough effect, not every such curve was filed as active;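 also: kinase came from lysate of stimulated human HepG2 cells; signal reports phosphorylation of biotinylated GST-cJun 1-79 at Ser73 with 10 µM ATP; series mostly up to about 57 µM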)
Method in brief: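 Phosphorylation of biotinylated GST-cJun(1-79) at Ser73 is measured by AlphaScreen proximity luminescence. Enzyme is JNK3 in HepG2 lysates activated with interleukin-1beta and tumor necrosis factor alpha; ATP is 10 uM final.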

[2] = molecular target: 3',5'-cyclic-AMP phosphodiesterase 4B (Homo sapiens) (UniProt Q07343); test: qHTS Assay for Inhibitors of PDE-IV (AID 607; active = well fitted activation curve with a large enough effect in the main read-out, with a control signal flat, not every such curve was filed as active)
3',5'-cyclic-AMP phosphodiesterase 4B (Homo sapiens), sequence (Q07343 whole entry, looked up): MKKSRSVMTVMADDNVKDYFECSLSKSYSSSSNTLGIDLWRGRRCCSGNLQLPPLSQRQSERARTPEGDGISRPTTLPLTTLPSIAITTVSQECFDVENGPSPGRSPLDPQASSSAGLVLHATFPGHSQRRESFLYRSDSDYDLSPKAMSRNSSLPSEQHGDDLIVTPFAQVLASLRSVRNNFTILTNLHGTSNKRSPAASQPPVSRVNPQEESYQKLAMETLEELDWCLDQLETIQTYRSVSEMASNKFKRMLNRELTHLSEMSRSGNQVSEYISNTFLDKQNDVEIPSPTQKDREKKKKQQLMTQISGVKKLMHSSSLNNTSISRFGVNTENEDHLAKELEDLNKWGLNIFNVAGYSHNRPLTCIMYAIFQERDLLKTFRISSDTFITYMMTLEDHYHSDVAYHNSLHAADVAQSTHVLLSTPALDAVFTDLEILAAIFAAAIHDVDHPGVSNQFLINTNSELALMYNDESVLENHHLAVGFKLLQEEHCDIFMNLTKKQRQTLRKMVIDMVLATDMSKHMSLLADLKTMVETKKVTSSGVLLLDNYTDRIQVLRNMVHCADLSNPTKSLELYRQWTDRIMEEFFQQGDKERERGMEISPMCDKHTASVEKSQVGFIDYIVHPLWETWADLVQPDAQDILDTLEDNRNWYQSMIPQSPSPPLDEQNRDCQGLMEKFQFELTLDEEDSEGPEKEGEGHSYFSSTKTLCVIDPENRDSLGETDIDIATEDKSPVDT
Method in brief: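 Live HEK293 cells with a modified cyclic nucleotide-gated (CNG) channel report intracellular cAMP via membrane-potential dye fluorescence (ex 535/em 590 nm). Endogenous PDE-IV was targeted. Compounds were tested at up to 22.9 uM final; RO 20-1724 100 uM served as control.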

[3] = qHTS for Inhibitors of Plasmodium falciparum (DD2) proliferation (AID 504314);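 also: parasite DNA measured by SYBR Green fluorescence after red cell lysis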
Method in brief: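 Normalization used 0.29 uM artemisinin as full inhibition and DMSO as baseline. Parasitized erythrocytes were exposed to compounds for 72 h (37C, 5% CO2), then lysed with saponin/Triton buffer containing SYBR Green I.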

[4] = qHTS for Inhibitors of Plasmodium falciparum (GB4) proliferation (AID 504315); also: nearly all actives have a fitted effect of over 50% in size
Method in brief: (§1)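 Parasite growth measured as SYBR Green DNA fluorescence (ex 485, em 535 nm) after overnight lysis following 72 h culture at 37 °C, 0.3% parasitemia, 2.5% hematocrit. Values normalized against DMSO and 0.29 uM artemisinin controls, with plate-stack correction.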

[5] = qHTS for Inhibitors of Plasmodium falciparum (HB3) proliferation (AID 504318); also: nearly all actives have a fitted effect of over 60% in size
Method in brief: as §1

[6] = qHTS for Inhibitors of Plasmodium falciparum (CP250) proliferation (AID 504320)
Method in brief: as §1

[7] = molecular target: Cytochrome P450 2D6 (Homo sapiens) (UniProt P10635); test: qHTS Assay for Inhibitors and Substrates of Cytochrome P450 2D6 (AID 891);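 also: luciferin methyl ether substrate demethylated by CYP2D6 with NADPH regeneration; nearly all actives have a fitted effect of over 60% in size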
Cytochrome P450 2D6 (Homo sapiens), sequence (P10635 whole entry, looked up): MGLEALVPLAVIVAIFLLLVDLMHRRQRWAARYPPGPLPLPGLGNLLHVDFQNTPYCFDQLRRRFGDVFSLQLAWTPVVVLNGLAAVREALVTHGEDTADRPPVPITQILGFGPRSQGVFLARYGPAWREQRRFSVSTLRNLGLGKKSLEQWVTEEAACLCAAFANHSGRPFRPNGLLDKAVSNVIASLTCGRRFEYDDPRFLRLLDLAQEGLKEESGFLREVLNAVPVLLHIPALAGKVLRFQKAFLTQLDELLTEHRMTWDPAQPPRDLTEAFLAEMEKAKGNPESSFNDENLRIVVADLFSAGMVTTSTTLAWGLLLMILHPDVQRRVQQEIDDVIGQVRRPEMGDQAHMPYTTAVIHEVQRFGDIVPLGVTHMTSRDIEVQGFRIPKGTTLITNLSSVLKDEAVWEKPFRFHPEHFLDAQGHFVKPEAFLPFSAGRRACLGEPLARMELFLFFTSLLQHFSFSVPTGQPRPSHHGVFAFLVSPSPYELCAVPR
Method in brief: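 Luminescent read-out of luciferin formed by 5 nM human CYP2D6 demethylating 30 uM Luciferin-ME EGE (Km level) over 60 min at room temperature after NADPH regeneration addition. Data normalized to full inhibition by 1.43 uM quinidine.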

[8] = molecular target: Cytochrome P450 2C19 (Homo sapiens) (UniProt P33261); test: qHTS Assay for Inhibitors and Substrates of Cytochrome P450 2C19 (AID 899); also: nearly all actives have a fitted effect of over 60% in size
Cytochrome P450 2C19 (Homo sapiens), sequence (P33261 whole entry, looked up): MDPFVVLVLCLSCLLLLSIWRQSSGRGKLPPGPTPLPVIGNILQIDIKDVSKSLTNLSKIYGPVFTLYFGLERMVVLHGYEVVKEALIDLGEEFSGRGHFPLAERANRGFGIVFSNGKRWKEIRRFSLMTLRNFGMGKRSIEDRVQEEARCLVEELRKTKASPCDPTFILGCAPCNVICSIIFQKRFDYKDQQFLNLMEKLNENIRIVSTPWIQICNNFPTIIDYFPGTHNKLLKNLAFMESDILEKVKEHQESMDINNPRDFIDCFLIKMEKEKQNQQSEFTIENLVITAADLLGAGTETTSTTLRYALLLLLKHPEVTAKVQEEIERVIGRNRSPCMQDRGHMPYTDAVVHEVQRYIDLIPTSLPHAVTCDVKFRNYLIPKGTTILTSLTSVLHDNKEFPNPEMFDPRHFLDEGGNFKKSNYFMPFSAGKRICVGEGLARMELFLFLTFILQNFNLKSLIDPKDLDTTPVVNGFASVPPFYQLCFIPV
Method in brief: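 NADPH-dependent conversion of Luciferin-H EGE (10uM, at KM) by 5nM enzyme in 50mM KPO4, 60 min at 37C following 10 min compound preincubation. Stopped with luciferin detection buffer; luminescence read after 20 min.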

Measured: Potency

O=C(NCCF)[C@H]1C[C@@H]1[C@H](NP(=O)(c1ccccc1)c1ccccc1)c1ccccc1
inactive: [1] | [2]

COC(=O)CCC(=O)OC1(C)C(=O)C=C2C=C(C3CC3)N(C3CCCC3)C=C2C1=O (centres undefined)
inactive: [3] | [4] | [5] | [6]

C=CC1=C2C=C(C3CC3)N(CCCN(CC)CC)C=C2C(=O)C(C)(OC(=O)c2ccco2)C1=O (centres undefined)
inactive: [3] | [4] | [5] | [6]

NCCC[C@@H](CC(=O)N[C@@H]1CCNC[C@H]1C(=O)N[C@H](CC(=O)N[C@@H](CCC(=O)O)CC(=O)O)Cc1ccccc1)NC(=O)C[C@H](CO)NC(=O)[C@@H]1CNCC[C@H]1N
inactive: [2] | [7]

C=CCN1c2ccccc2[C@]23C[C@@H](C(=O)OC)N(C(=O)CC(C)C)C2=NC(C(=O)OC)=C(C(=O)OC)[C@H]13
inactive: [3] | [4] | [6]

CO[C@@H]1/C=C\O[C@]2(C)Oc3c(C)c(O)c4c(O)c(c(/C=N\N5CCN(C)CC5)c(O)c4c3C2=O)NC(=O)/C(C)=C\C=C/[C@H](C)[C@H](O)[C@H](C)[C@H](O)[C@H](C)[C@H](OC(C)=O)[C@@H]1C
inactive: [2]

COC(=O)C1=C(C(=O)OC)[C@@H]2N(C)c3ccc(OC)cc3[C@@]23C[C@@H](C(=O)OC)N(C(=O)COCc2ccccc2)C3=N1
inactive: [3] | [4] | [5] | [6]

CCOC(=O)CN1C(=O)N[C@@H](c2cccs2)C(C(C)=O)=C1C
inactive: [3] | [4] | [5] | [6]

CCCCC1=CC2=C(c3ccco3)C(=O)C(C)(OC(=O)c3ccc(OC)cc3)C(=O)C2=CN1C1CC1 (centres undefined)
inactive: [3] | [4] | [5] | [6]

COC(=O)CCC(=O)OC1(C)C(=O)C2=CN(Cc3ccccc3)C(c3ccc(OC)cc3)=CC2=C(Br)C1=O (centres undefined)
inactive: [3] | [4] | [5] | [6]

COc1ccc(-c2nc3c(c4c2C[C@H](c2ccccc2)OC4)CN(S(=O)(=O)c2ccc4c(c2)OCCN4C)CC3)c(C)c1
inactive: [3] | [4] | [5] | [6]

NCCC[C@@H](CC(=O)N[C@@H]1CCCC[C@H]1C(=O)N[C@H](CC(=O)N[C@@H](CCC(=O)O)CC(=O)O)Cc1ccccc1)NC(=O)C[C@H](CO)NC(=O)[C@@H]1CCCC[C@H]1N
inactive: [2] | [7] | [8]
